Test results taken from PubChem BioAssay (NCATS).
Results filed as inconclusive are left out. A number with no mark means an inactive call. The source made the active and inactive calls. The call rests on the fitted dose curve; in most records, active means well fitted cell-killing curve with a large enough effect; inconclusive means small, poorly fitted or top-dose-only effect, or effect the other way; inactive means no such curve, though single readings can be large or run the other way.
Potency means the concentration at half of the fitted maximal effect.

Test: Quantitative High-Throughput drug screen in 47 multiple myeloma cell lines against the NCATS MIPE library collection: FR4_PLB cell viability assay (AID 1918924; further: nearly all actives have a fitted effect of over 35% in size)
Conditions: FR4_PLB myeloma cells viability, CellTiter-Glo ATP, 48 h; series mostly up to 45.8 µM; viability (% of DMSO control): at the top concentration
How it was run: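 Inhibition of cell viability is measured here. Each line was plated at 500 cells per well, treated with MIPE 4.0 drugs, kept 48 hours at 37C, then assayed for ATP content by CellTiter-Glo luminescence.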
With `c1cc2c(cc1[C@H]1OC[C@H]3[C@H]1CO[C@H]3c1ccc3c(c1)OCO3)OCO2` the “viability (% of DMSO control)” value was 114%.
In the case of `C[C@]12CC[C@H]3[C@@H](CCC4=CC(=O)CC[C@@]43C)[C@H]1CC[C@H]2O`, the “viability (% of DMSO control)” value is reported as 108%.
In the case of `COc1ccc(CC2NCCc3cc(OC)c(OC)cc32)cc1OC` (configuration not stated), the “viability (% of DMSO control)” value is reported as 116%.
In the case of `C[C@@H]1O[C@@H](O[C@@H]2C=C3CC[C@@H]4[C@@H](CC[C@]5(C)[C@H](c6ccc(=O)oc6)CC[C@@]45O)[C@@]3(C)CC2)[C@H](O)[C@H](O)[C@H]1O`, the Potency is reported as 0.0083 µM (active).
For `C[C@]12COC(=O)C[C@@H]1CC[C@@H]1[C@H]2CC[C@@]2(C)[C@H]1CC[C@]2(C)O`, the “viability (% of DMSO control)” value was 116%.
With `C[C@]12CCC(=O)C(O)=C1CC[C@@H]1[C@H]3CCC(=O)[C@@]3(C)CC[C@@H]12` the “viability (% of DMSO control)” value was 103%.
For `Cc1c(C(=O)c2cccc3ccccc23)c2cccc3c2n1[C@H](CN1CCOCC1)CO3`, the Potency was 23.5 µM (active).
In the case of `COC[C@H]1OC(=O)c2coc3c2[C@@]1(C)C1=C(C3=O)[C@@H]2CC[C@H](O)[C@@]2(C)C[C@@H]1OC(C)=O`, the Potency is reported as 3.72 µM (active).
In the case of `C[C@H]1CCCC=CC2C[C@H](O)C[C@@H]2[C@H](O)C=CC(=O)O1` (some centres not stated), the “viability (% of DMSO control)” value is reported as 42%.
In the case of `CC[C@@H]1[C@@H](C)O[C@@](O)([C@@H](C)[C@H](O)[C@H](C)[C@H]2OC(=O)C=CC=C[C@@H](C)[C@@H]([C@@H](C)[C@@H](O)[C@H](C)[C@@]3(O)C[C@H](O[C@H]4C[C@H](O)[C@H](O)[C@H](C)O4)[C@H](CC)[C@@H](C)O3)OC(=O)C=CC=C[C@@H]2C)C[C@H]1O[C@H]1C[C@H](O)[C@H](O)[C@H](C)O1`, the Potency is reported as 0.526 µM (active).
In the case of `CCOC(=O)c1cncn1[C@H](C)c1ccccc1`, the “viability (% of DMSO control)” value is reported as 108%.
With `C1=C2CCCN[C@H]2[C@@H]2C[C@H]1[C@@H]1CCCCN1C2` the “viability (% of DMSO control)” value was 104%.
With `O=[N+]([O-])c1ncc[nH]1` the “viability (% of DMSO control)” value was 105%.

Test: Quantitative High-Throughput drug screen in 47 multiple myeloma cell lines against the NCATS MIPE library collection: Delta47_JCRB cell viability assay (AID 1918925; further: nearly all actives have a fitted effect of over 45% in size)
Conditions: Delta47 myeloma viability, CellTiter-Glo ATP, 48 h; series mostly up to 45.8 µM; viability (% of DMSO): at the top concentration
How it was run: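 CellTiter-Glo ATP luminescence gave viability after 48 h compound treatment at 37C of 500 multiple myeloma cells per well. Normalisation used DMSO-only wells as 100% and media-only wells as 0% viability; primary qHTS of approved and investigational drugs.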
In the case of `c1cc2c(cc1[C@H]1OC[C@H]3[C@H]1CO[C@H]3c1ccc3c(c1)OCO3)OCO2`, the “viability (% of DMSO)” value is reported as 112%.
With `C[C@]12CC[C@H]3[C@@H](CCC4=CC(=O)CC[C@@]43C)[C@H]1CC[C@H]2O` the “viability (% of DMSO)” value was 96.9%.
With `CC(O)=C(C#N)C(=O)Nc1cc(Br)ccc1Br` the “viability (% of DMSO)” value was 97.3%.
With `COc1cccc2c1[C@]13CCN(CC4CC4)[C@H](C2)[C@]1(OC)CCC(=O)C3` the “viability (% of DMSO)” value was 107%.
With `COc1ccc(CC2NCCc3cc(OC)c(OC)cc32)cc1OC` (configuration not stated) the “viability (% of DMSO)” value was 65.6%.
For `CC(C)(O)C=CC(=O)[C@](C)(O)[C@H]1[C@H](O)C[C@]2(C)[C@@H]3CC=C4[C@@H](C=C(O)C(=O)C4(C)C)[C@]3(C)C(=O)C[C@@]12C`, the Potency was 0.0166 µM (active).
With `C[C@@H]1O[C@@H](O[C@@H]2C=C3CC[C@@H]4[C@@H](CC[C@]5(C)[C@H](c6ccc(=O)oc6)CC[C@@]45O)[C@@]3(C)CC2)[C@H](O)[C@H](O)[C@H]1O` the Potency was 0.0264 µM (active).
For `COC1=CC(C)=C[C@@H](C)[C@@H](O)[C@@H](C)CC(C)=CC=C[C@H](OC)[C@H]([C@@H](C)[C@@H](O)[C@H](C)[C@@]2(O)C[C@@H](O)[C@H](C)[C@@H](C(C)C)O2)OC1=O`, the Potency was 0.0187 µM (active).
For `C[C@]12COC(=O)C[C@@H]1CC[C@@H]1[C@H]2CC[C@@]2(C)[C@H]1CC[C@]2(C)O`, the “viability (% of DMSO)” value was 116%.
For `C[C@]12CCC(=O)C(O)=C1CC[C@@H]1[C@H]3CCC(=O)[C@@]3(C)CC[C@@H]12`, the “viability (% of DMSO)” value was 96.7%.
In the case of `CCC(=O)OC1CCC2C3CCC4=CC(=O)CC[C@@]4(C)C3CC[C@]12C` (some centres not stated), the Potency is reported as 18.7 µM (active).
In the case of `COc1ccc2c(c1)CN(C)CC2c1ccc(Cl)c(Cl)c1` (configuration not stated), the Potency is reported as 23.5 µM (active).
With `O=C1CCC[C@@H]2[C@H]3CCCN4CCC[C@@H](CN12)[C@@H]34` the “viability (% of DMSO)” value was 100%.
With `Cc1c(C(=O)c2cccc3ccccc23)c2cccc3c2n1[C@H](CN1CCOCC1)CO3` the Potency was 14.8 µM (active).
For `COC[C@H]1OC(=O)c2coc3c2[C@@]1(C)C1=C(C3=O)[C@@H]2CC[C@H](O)[C@@]2(C)C[C@@H]1OC(C)=O`, the Potency was 0.0066 µM (active).
In the case of `C[C@H]1CCCC=CC2C[C@H](O)C[C@@H]2[C@H](O)C=CC(=O)O1` (some centres not stated), the “viability (% of DMSO)” value is reported as 5.73%.
For `CC[C@@H]1[C@@H](C)O[C@@](O)([C@@H](C)[C@H](O)[C@H](C)[C@H]2OC(=O)C=CC=C[C@@H](C)[C@@H]([C@@H](C)[C@@H](O)[C@H](C)[C@@]3(O)C[C@H](O[C@H]4C[C@H](O)[C@H](O)[C@H](C)O4)[C@H](CC)[C@@H](C)O3)OC(=O)C=CC=C[C@@H]2C)C[C@H]1O[C@H]1C[C@H](O)[C@H](O)[C@H](C)O1`, the Potency was 0.743 µM (active).
In the case of `CC[C@H]1C=CC=CC[C@@H](C)[C@H](O)[C@@](C)(O)C(=O)[C@@H](C)[C@H](O)[C@@H](C)C(=O)[C@@H](C)[C@H](O)[C@@H](C)C=CC(=O)O[C@@H]2[C@@H](C)[C@H](CC1)O[C@]1(CC[C@H](C)[C@H](C[C@@H](C)O)O1)[C@H]2C`, the Potency is reported as 0.001 µM (active).
For `Cc1c(N)nc([C@H](CC(N)=O)NC[C@@H](N)C(N)=O)nc1C(=O)N[C@H](C(=O)N[C@@H](C)[C@H](O)[C@@H](C)C(=O)N[C@@H](C(=O)NCCc1nc(-c2nc(C(=O)NCCC[S+](C)C)cs2)cs1)[C@@H](C)O)C(O[C@H]1O[C@H](CO)[C@H](O)[C@@H](O)[C@@H]1O[C@H]1O[C@H](CO)[C@@H](O)[C@H](OC(N)=O)[C@H]1O)c1cnc[nH]1` (some centres not stated), the Potency was 0.469 µM (active).
For `CC(=Cc1csc(C)n1)[C@@H]1C[C@H]2O[C@@H]2CCC[C@H](C)[C@@H](O)[C@@H](C)C(=O)C(C)(C)[C@@H](O)CC(=O)O1`, the “viability (% of DMSO)” value was 30.6%.
With `CC(=Cc1csc(C)n1)[C@@H]1C[C@H]2O[C@]2(C)CCC[C@H](C)[C@@H](O)[C@@H](C)C(=O)C(C)(C)[C@@H](O)CC(=O)O1` the “viability (% of DMSO)” value was 42.9%.
In the case of `CC(C)[C@]12O[C@@H]1[C@@H]1O[C@]13[C@]1(O[C@H]1C[C@@H]1C4=C(CC[C@@]13C)C(=O)OC4)[C@H]2O`, the “viability (% of DMSO)” value is reported as 2.21%.
In the case of `CCOC(=O)c1cncn1[C@H](C)c1ccccc1`, the “viability (% of DMSO)” value is reported as 81.7%.
In the case of `CC(=O)OCC1=C(C(=O)O)N2C(=O)[C@@H](N)[C@@H]2SC1`, the “viability (% of DMSO)” value is reported as 147%.
In the case of `N#C[C@H](O[C@@H]1O[C@H](CO[C@@H]2O[C@H](CO)[C@H](O)[C@H](O)[C@H]2O)[C@H](O)[C@H](O)[C@H]1O)c1ccccc1`, the Potency is reported as 18.7 µM (active).
In the case of `C1=C2CCCN[C@H]2[C@@H]2C[C@H]1[C@@H]1CCCCN1C2`, the “viability (% of DMSO)” value is reported as 112%.
For `C[C@H]([C@H](O)CCC(C)(C)O)[C@H]1CC[C@@]2(O)C3=CC(=O)[C@@H]4C[C@@H](O)[C@@H](O)C[C@]4(C)[C@@H]3CC[C@]12C`, the “viability (% of DMSO)” value was 99.4%.
With `C=C[C@@H]1CN2CCC1C[C@@H]2[C@@H](O)c1ccnc2ccccc12` (some centres not stated) the Potency was 23.5 µM (active).
In the case of `O=[N+]([O-])c1ncc[nH]1`, the “viability (% of DMSO)” value is reported as 73.6%.
With `CN1[C@H]2CC(O)C[C@H]1[C@H]1O[C@H]12` (some centres not stated) the Potency was 9.35 µM (active).
With `CC=C(C)C(=O)O[C@H]1C(C)=C2[C@@H]3OC(=O)[C@@](C)(O)[C@@]3(O)[C@@H](OC(=O)CCC)C[C@](C)(OC(C)=O)[C@@H]2[C@@H]1OC(=O)CCCCCCC` the Potency was 0.235 µM (active).
In the case of `C=CCON=C(C[C@H]1O[C@@H]2O[C@]3(C)CC[C@@H]4[C@H](C)CC[C@@H]([C@H]1C)[C@@]24OO3)[C@H]1O[C@@H]2O[C@]3(C)CC[C@H]4[C@H](C)CC[C@@H]([C@@H]1C)[C@@]24OO3`, the Potency is reported as 0.372 µM (active).
For `CC(C)N[C@@H]1CCn2c(=O)[nH]c3cccc(c32)[C@@H]1O`, the Potency was 14.8 µM (active).
For `C[C@@H]1CC[C@@]2(OC1)O[C@H]1C[C@H]3[C@@H]4CC=C5C[C@@H](O[C@@H]6O[C@H](CO)[C@@H](O[C@@H]7O[C@@H](C)[C@H](O)[C@@H](O)[C@@H]7O)[C@H](O)[C@@H]6O[C@@H]6O[C@@H](C)[C@H](O)[C@@H](O)[C@@H]6O)CC[C@]5(C)[C@@H]4CC[C@]3(C)[C@@H]1[C@H]2C`, the Potency was 5.9 µM (active).
